Laboratory results reported in PubChem BioAssay.
Several values for one entry are separate records, joined by “and”; a condition that tells them apart may be missing. Identical values can stand only once. Activity calls are given as the source filed them.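 Rule for the calls, unless noted: active = normalized viability below 100% at a tested concentration; inactive = the rest.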

Key:
[1] = circadian clock period modulators, cell-based, LOPAC library, luminescence reporter (AID 2774; call rule not given here;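 note: values are relative to mean of DMSO wells on each plate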); settings: circadian reporter cells, at 7 µM, actives lie on both sides
[2] = hESC survival regulators, cell-based (AID 493140; call rule not given here;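 note: cells exposed to compounds for four days before counting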); settings: human embryonic stem cell survival screen; stronger effect = higher value
[3] = tested on: Hepatitis C virus NS3 helicase; assay: HCV NS3 helicase inhibitors, primary screen, biochemical, fluorescence polarization, LOPAC1280 library (AID 687035; in the data active = inhibition above about 37%); settings: Purified HCV NS3 helicase, Cy5-dT15 ssDNA binding fluorescence polarization; stronger effect = higher value; concentration not given here
[4] = Cy5 fluorescence quenching or enhancement artefacts, artefact control for HCV NS3 helicase inhibitor project, biochemical, LOPAC1280 (AID 687037; call rule not given here); settings: Cy5-DNA-NS3h complex fluorescence interference counterscreen
[5] = tested on: Aerobactin synthetase IucA (Klebsiella pneumoniae); assay: IucA aerobactin synthetase inhibitors, biochemical, Tocris library, absorbance (AID 1345561; call rule not given here;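 note: 100% = enzyme without compound and 0% = no enzyme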); settings: purified IucA enzyme assay, absorbance (OD) read-out; stronger effect = lower value;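 tested at 8 µM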
[6] = sensitizers of A549 cells to miR-34 induction, primary screen, imaging, A549 dox-inducible miR-34, nuclei and caspase counts (AID 1347080;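 active = compounds whose cell count with miR-34 switched on is under 0.7 times the count with it off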); settings: A549 miR-34 inducible, Hoechst nuclei count, 48 h
[7] = phospholipid biosynthesis inhibitors in animal cells, primary screen, cell-based, LOPAC library, screen 4 (AID 1347384; call rule not given here); settings: phospholipid biosynthesis inhibition screen, at 10 µM
[8] = viability rescue of complex I mutant cybrids, primary screen, cell-based, galactose medium, ATP luminescence (AID 1645843;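 active = z-score of at least 1.8 in each of two replicates, scored against plate mean and spread of sample wells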;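 note: positive z means more ATP and so rescue of galactose-driven cybrid death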); settings: complex I mutant cybrid cells, 72 h, stronger effect = higher value
[9] = modifiers of HSF1 nuclear foci, imaging, Selleck Cancer Library (AID 1347162; in the data active = plate-normalised HSF1 focus index below about 0.46); settings: human cells, at 10 µM; SSMD: measured here: HSF1 foci SSMD mean; cell count: measured here: cell number; plate-normalised HSF1 focus index: stronger effect = lower value
[10] = survival rescue of mitochondrial mutant cells in low glucose, primary screen, MELAS cybrids, Rieske KO mouse fibroblasts, CellTiter-Glo (AID 1508586;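 active = mean z-score across replicates of 1.96 or higher in either the MELAS or the Rieske mutant cell line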;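 note: z relative to plate mean and SD of compound and empty wells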)
[11] = ovarian cancer cell viability with rucaparib, profiling panel, oncology-focused library, rucaparib conditional (AID 1508598); settings: patient-derived ovarian cancer cells, CellTiter-Glo viability, 144 h, stronger effect = lower value
[12] = stronger effect = lower value, cell number ratio, induced over uninduced
[13] = measured here: relative caspase fold change +Dox/-Dox
[14] = measured here: total cells with miR-34 induction, stronger effect = lower value
[15] = measured here: total cells without miR-34 induction
[16] = MELAS cybrid survival, CellTiter-Glo 48 h, stronger effect = higher value
[17] = Rieske KO mouse fibroblast survival, CellTiter-Glo 72 h

CCCCCCCCCCCCCCCC(=O)OC(CC(=O)O)C[N+](C)(C)C (configuration not stated)
6530 and 7890: cell count [6, 14]
inactive: period change [1] 0.01 h | survival [2] 103 | inhibition [3] -4% | fluorescence ratio (interference) [4] 1 | remaining activity [5] 122% | fold change [6, 12] 1.09 and 1.01 | outcome [7] | z-score [8] -1.29 and -1.24
5960 and 7780: cell count [6, 15]
0.674 and 0.826: fold change [6, 13]

CC(NC(=O)c1ccccc1N=Cc1c(O)ccc2ccccc12)c1ccccc1 (configuration not stated)
7540 and 7810: cell count [6, 15]
-0.189: z-score [10, 17]
7190 and 7160: cell count [6, 14]
0.477 and 1.5: fold change [6, 13]
inactive: remaining activity [5] 102% | fold change [6, 12] 0.954 and 0.917 | plate-normalised HSF1 focus index [9] 1.11 | z-score [10, 16] -0.168 | viability ([11]; at 0.000305 µM, OCI-C5x cells, with rucaparib 10 µM, 100% = cells with rucaparib alone) 111% | viability ([11]; at 0.000305 µM, OCI-P5x cells, with rucaparib 20 µM, 100% = cells with rucaparib alone) 102% | viability ([11]; at 0.00122 µM, OCI-C5x cells, with rucaparib 10 µM, 100% = cells with rucaparib alone) 122% | viability ([11]; at 0.00122 µM, OCI-C5x cells, without rucaparib) 121% | viability ([11]; at 0.00122 µM, OCI-P5x cells, with rucaparib 20 µM, 100% = cells with rucaparib alone) 103% | viability ([11]; at 0.00488 µM, OCI-C5x cells, with rucaparib 10 µM, 100% = cells with rucaparib alone) 119% | viability ([11]; at 0.00488 µM, OCI-C5x cells, without rucaparib) 126% | viability ([11]; at 0.00488 µM, OCI-P5x cells, with rucaparib 20 µM, 100% = cells with rucaparib alone) 106% | viability ([11]; at 0.0195 µM, OCI-C5x cells, with rucaparib 10 µM, 100% = cells with rucaparib alone) 121% | viability ([11]; at 0.0195 µM, OCI-C5x cells, without rucaparib) 119% | viability ([11]; at 0.0195 µM, OCI-P5x cells, with rucaparib 20 µM, 100% = cells with rucaparib alone) 114% | viability ([11]; at 0.0781 µM, OCI-C5x cells, with rucaparib 10 µM, 100% = cells with rucaparib alone) 112% | viability ([11]; at 0.0781 µM, OCI-C5x cells, without rucaparib) 119% | viability ([11]; at 0.0781 µM, OCI-P5x cells, with rucaparib 20 µM, 100% = cells with rucaparib alone) 108% | viability ([11]; at 0.0781 µM, OCI-P5x cells, without rucaparib) 102% | viability ([11]; at 0.313 µM, OCI-C5x cells, with rucaparib 10 µM, 100% = cells with rucaparib alone) 116% | viability ([11]; at 0.313 µM, OCI-C5x cells, without rucaparib) 118% | viability ([11]; at 0.313 µM, OCI-P5x cells, with rucaparib 20 µM, 100% = cells with rucaparib alone) 108% | viability ([11]; at 0.313 µM, OCI-P5x cells, without rucaparib) 104% | viability ([11]; at 1.25 µM, OCI-C5x cells, with rucaparib 10 µM, 100% = cells with rucaparib alone) 116% | viability ([11]; at 1.25 µM, OCI-C5x cells, without rucaparib) 126% | viability ([11]; at 1.25 µM, OCI-P5x cells, with rucaparib 20 µM, 100% = cells with rucaparib alone) 115% | viability ([11]; at 1.25 µM, OCI-P5x cells, without rucaparib) 109% | viability ([11]; at 5 µM, OCI-C5x cells, with rucaparib 10 µM, 100% = cells with rucaparib alone) 105% | viability ([11]; at 5 µM, OCI-C5x cells, without rucaparib) 143% | viability ([11]; at 5 µM, OCI-P5x cells, with rucaparib 20 µM, 100% = cells with rucaparib alone) 112% | viability ([11]; at 5 µM, OCI-P5x cells, without rucaparib) 108% | z-score [8] 0.205
1.72: SSMD [9]
active: viability ([11]; at 0.000305 µM, OCI-C5x cells, without rucaparib) 99.9% | viability ([11]; at 0.000305 µM, OCI-P5x cells, without rucaparib) 90.3% | viability ([11]; at 0.00122 µM, OCI-P5x cells, without rucaparib) 95.7% | viability ([11]; at 0.00488 µM, OCI-P5x cells, without rucaparib) 96.5% | viability ([11]; at 0.0195 µM, OCI-P5x cells, without rucaparib) 100%
7320: cell count [9]

N#Cc1cc2nc(O)c(O)nc2cc1[N+](=O)[O-]
9680 and 8420: cell count [6, 14]
inactive: period change [1] 0.03 h | inhibition [3] -1% | fluorescence ratio (interference) [4] 1 | remaining activity [5] 114% | fold change [6, 12] 1.02 and 0.856 | outcome [7] | z-score [8] 0.385 and 0.185
1.08 and 1.89: fold change [6, 13]
9500 and 9840: cell count [6, 15]

NS(=O)(=O)C#Cc1ccccc1
3660 and 6510 and 3430: cell count [6, 14]
3080 and 6730 and 3020: cell count [6, 15]
-0.117: z-score [10, 17]
inactive: inhibition [3] 0% | fluorescence ratio (interference) [4] 1 | remaining activity [5] 110% | fold change [6, 12] 1.19 and 0.967 and 1.13 | outcome [7] | z-score [10, 16] -0.62 | z-score [8] -1.27 and -0.695
1.2 and 0.467 and 1.12: fold change [6, 13]

Fc1cccc(/C=N/N=C/c2cccc(F)c2)c1
inactive: remaining activity [5] 113% | fold change [6, 12] 1.08 and 0.921 | outcome [7] | z-score [8] 0.64 and 0.415
10400 and 9330: cell count [6, 15]
11300 and 8600: cell count [6, 14]
1.02 and 0.755: fold change [6, 13]
